# Experimental data reported in ChEMBL document CHEMBL3433997, “St. Jude Leishmania screening dataset” (2016).
# Columns and labels:
# Assay type in all cases: functional
# [1] = target: Solute carrier family 2, facilitated glucose transporter member 1 (Homo sapiens) (UniProt P11166); assay: ST_JUDE_LEISH: Cytotoxicity at 2uM final concentration against transgenic Leishmania Mexicana promastigotes LmGLUT1 that are glucose transport deficient and complemented with the human glucose transporter GLUT1. Activity is measured by DNA content using SYBR green in vitro
# Chain of Solute carrier family 2, facilitated glucose transporter member 1 (Homo sapiens) (P11166 whole entry): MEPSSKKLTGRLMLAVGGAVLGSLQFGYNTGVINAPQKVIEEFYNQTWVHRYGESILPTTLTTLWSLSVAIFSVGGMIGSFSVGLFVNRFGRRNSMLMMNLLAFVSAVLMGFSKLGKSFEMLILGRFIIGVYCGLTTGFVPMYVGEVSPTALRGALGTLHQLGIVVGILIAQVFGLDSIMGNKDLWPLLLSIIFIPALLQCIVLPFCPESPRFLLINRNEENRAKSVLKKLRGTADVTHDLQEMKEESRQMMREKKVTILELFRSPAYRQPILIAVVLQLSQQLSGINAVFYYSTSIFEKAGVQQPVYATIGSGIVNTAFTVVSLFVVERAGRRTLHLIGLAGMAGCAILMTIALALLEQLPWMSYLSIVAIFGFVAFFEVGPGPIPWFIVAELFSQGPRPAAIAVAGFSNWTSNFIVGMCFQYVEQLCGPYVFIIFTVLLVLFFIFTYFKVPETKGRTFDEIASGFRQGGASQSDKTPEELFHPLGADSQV
# [2] = target: Hexose transporter 1 (Plasmodium falciparum) (UniProt O97467); assay: ST_JUDE_LEISH: Cytotoxicity at 2uM final concentration against transgenic Leishmania Mexicana promastigotes LmPfHT that are glucose transport deficient and complemented with the Plasmodium falciparum hexose transporter. Activity is measured by DNA content using SYBR green in vitro
# [3] = target: Glucose transporter (Leishmania mexicana) (UniProt O61059); assay: ST_JUDE_LEISH: Cytotoxicity at 2uM final concentration against transgenic Leishmania Mexicana promastigotes LmGT2 that are glucose transport deficient and complemented with the L. Mexicana glucose transporter 2. Activity is measured by DNA content using SYBR green in vitro
Structure (SMILES),inhibition [1] [%],inhibition [2] [%],inhibition [3] [%]
CC(C)CNCc1cccc(-c2cccc(CN(CCCN3CCN(C)CC3)C(=O)CCC3CCCC3)c2)c1,4.42,3.07,4.38
Nc1nc(N)c2c(n1)CCc1cc(Br)ccc1-2,1.65,4.52,2.4
COc1cccc2c(C)cc(NCc3ccc(Cl)cc3)nc12,4.96,4.71,3.54
O=C(NCCc1ccccc1)N(Cc1ccccc1-c1cccc(CNCCc2ccccc2)c1)C1CCN(Cc2ccccc2)CC1,2.61,1.06,5.48
Cc1ccc(NC(=O)Nc2cccc(Cl)c2)cc1-c1ccc(C(=O)Nc2ccncc2)cc1,-1.84,-1.56,-1.5
CCOc1ccc2[nH]c(C)cc(=NN=Cc3cccnc3)c2c1,8.63,6.06,7.76
O=C(C=Cc1ccc(Br)cc1)N1CCC(CCN2CCC(c3c[nH]c4ccccc34)CC2)CC1,4.46,8.48,4.25
N#Cc1c(N2CCCCCC2)nc(N)c2c(N)nc3c(c12)CC(=O)N3c1ccc(F)cc1,2.61,1.65,2.89
CCN(CC)CCCC(C)Nc1c2ccc(Cl)cc2nc2ccc(OC)cc12 (stereo unspecified),5.81,1.67,3.71
OC1CCC(Nc2ccc3ncc(-c4ccc5ccccc5c4)n3n2)CC1 (stereo unspecified),1.14,3.23,3.53
CCCN(C(=O)c1ccccc1C)c1nnc(-c2ccccc2C)s1,-1.25,0.17,-3.1
O=C(Nc1ccc(Cl)c(C(F)(F)F)c1)NC1CCN(CCCCCNC(=O)C2CC2c2ccc(Cl)c(Cl)c2)CC1 (stereo unspecified),7.55,9.26,6.43
O=C(/C=C/c1ccc(Cl)c(Cl)c1)NCCCCCCN1CCN(C(=O)Nc2ccc(F)c(Cl)c2)CC1,13.8,11.5,14.1
COc1cc(CNC[C@@H](O)[C@H](Cc2ccccc2)NC(=O)c2cc(OC(C)C)cc(N3CCCS3(=O)=O)c2)cc(OC)c1,4.85,4.74,2.1
CCCNC(=O)c1cncc(-c2cccc(CNC3Cc4ccccc4C3)c2)c1,-1.27,-1.42,-1.3
COc1ccc(Cn2c(Nc3cccc(C(F)(F)F)c3)nc3cc(C(=O)NC(C)C)cnc32)cc1Cl,10.3,9.69,10.9
Fc1ccc(Nc2ccnc3cc(-c4cccc(CNCCN5CCOCC5)c4)ccc23)c(Cl)c1,2.04,2.83,2.84
COc1ccc2nccc([C@@H](O)CN3CCC(NCc4nc5ccccc5[nH]4)CC3)c2c1,1.84,-0.18,-0.97
O=C(Cn1c(CCc2cccc(F)c2F)cc(=O)c2cccnc21)N(CCCn1ccnc1)Cc1ccc(-c2ccc(C(F)(F)F)cc2)cc1,2.11,1.17,0.71

Structure (SMILES),inhibition [1] [%],inhibition [2] [%],inhibition [3] [%]
Cc1noc(C)c1-c1ccc2c(Nc3ccccc3C(C)(C)C)c(C(=O)NCc3ccc(OC(C)C)cc3)cnc2c1,3.36,4.36,5.28
CCCC(C)NC(=O)c1cnn(-c2ccc(C(C)(C)C)cc2)c1OCc1ccc(Br)cc1 (stereo unspecified),4.76,6.02,5.11
CCCCN1CCCN(Cc2cccc(NC(=O)c3ccc(-c4ccccc4)cc3)c2)CC1,1.16,-2.15,-1.31
CON=Cc1ccn(-c2ccc(O)c3c2C[C@H]2C[C@H]4[C@H](N(C)C)C(O)=C(C(N)=O)C(=O)[C@@]4(O)C(O)=C2C3=O)c1,5.15,4.25,4.92
Cn1cnc(-c2ccc3c(c2)CCN(CCC2CCC(NC(=O)/C=C/c4ccc(F)cc4)CC2)CC3)c1 (stereo unspecified),54.7,70.5,60.9
CC(C)Cn1c(Sc2ccc(C#N)c([N+](=O)[O-])c2)nnc1-c1ccc(N(C)C)cc1,-0.55,0.63,-4.37
CC[C@H](NC(=O)c1c(N)c(-c2sccc2Cl)nc2ccccc12)c1ccccc1,3.8,0.64,1.74
Cc1cc(NCC(C)C)c2[nH]nc(-c3ccccc3)c2n1,2.41,3.39,1.69
COc1ccc2ccc(F)c(CC(=O)N3CCOC(CNCc4cccc(-c5ccsc5)n4)C3)c2n1 (stereo unspecified),6.96,6.66,4.23
Cc1nc2ccc(F)cc2n1C1CCN(C(=O)Cc2ccc(F)c(F)c2)CC1,-1.6,-1.91,1.89
O=C(Nc1cc(C(F)(F)F)cc(C(F)(F)F)c1)c1cccc([N+](=O)[O-])c1,3.73,4.66,2.84
CC(C)CCN1CCC(Oc2ccc(NC(=O)c3ccc(F)cc3)cc2Cl)CC1,-2.57,-4.4,0.92
CC(C)C(C(=O)Nc1ccc2c(c1)OCO2)c1ccc(Cl)cc1 (stereo unspecified),3.38,2.76,1.99
O=C(Nc1ccc(Cn2ncc(N3CCNCC3)c(Cl)c2=O)cc1)Nc1ccc(-c2ccccc2)cc1,4.36,2.78,-0.78
O=C(Nc1ccc(C(F)(F)F)cc1)c1ccc(S(=O)(=O)NC2CCN(CC3CCCCC3)CC2)cc1,1.19,0.54,-1.52
Nc1nc(N)c2c(ccn2Cc2cc3c(cc2Cl)OCO3)n1,4.12,2.86,10.5
CC(CN(C)C)C(=O)Nc1ccc(-c2ccc(-c3nc4cc(F)ccc4[nH]3)cc2)cc1 (stereo unspecified),5.33,1.98,2.85
CO/C(=C\C=C\c1cc2cc(Cl)c(Cl)cc2[nH]1)C(=O)NCCCCN1CCN(c2ccccc2OC)CC1,3.1,2.16,1.91
